Measured values as given in PubChem BioAssay (NCATS).
Results filed as inconclusive are left out. Active and inactive are the calls of the source. Calls come from the whole dose curve; as a rule, active = well fitted curve in the direction sought with a large enough effect; inconclusive = small, poorly fitted or top-dose-only effect, or another doubt; inactive = no such curve, though single readings can be large; an effect the other way counts as inactive or inconclusive.

Key:
[1] = biological target: Metallo-beta-lactamase type 2 (Klebsiella pneumoniae) (UniProt C7C422); test: qHTS to identify inhibitors of the New Delhi Metallo-beta-lactamase (NDM): assay validation screen against the NCATS LOPAC Collection (AID 1794843); note: series mostly up to about 38 µM
In short: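 Absorbance at 485 nm from nitrocefin turnover (50 uM solution added), read at plateau, gives the read-out. Compounds in DMSO were incubated first with 2 nM final NDM-1 in pH 7.0 HEPES buffer containing 1 uM ZnSO4 and 0.01% Tween20.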

[2] = biological target: Glutathione peroxidase 1 (Homo sapiens) (UniProt P07203); test: Primary qHTS Assay for Inhibitors of Recombinant Selenoprotein Glutathione Peroxidase 1 (GPX1) (AID 1845191); note: nearly all actives have a fitted effect of over 65% in size
In short: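 GR-coupled assay: compounds preincubated 30 min at room temperature with GPX1, then reaction started with CHP; final 10 nM GPX1, 1 mM GSH, 0.5 mM CHP, 0.5 mM NADPH, 100 nM GR, 0.01% BSA, pH 7.5 Tris buffer. NADPH fluorescence (340/450 nm) read at 0 and 15 min.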

[3] = biological target: Phospholipid hydroperoxide glutathione peroxidase GPX4 (Homo sapiens) (UniProt P36969); test: Primary qHTS Assay for Inhibitors of Recombinant Selenoprotein Glutathione Peroxidase 4 (GPX4) (AID 1845192); note: nearly all actives have a fitted effect of over 65% in size
In short: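 GR-coupled assay: recombinant GPX4 preincubated 30 min with compound at room temperature; final 200 nM GPX4, 1 mM GSH, 0.5 mM cumene hydroperoxide, 0.5 mM NADPH, 100 nM GR, 0.01% BSA, pH 7.5 Tris. NADPH fluorescence (340/450 nm) read at 0 and 15 min.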

Measured: Potency

Sequence of Glutathione peroxidase 1 (Homo sapiens) (P07203 whole entry, looked up): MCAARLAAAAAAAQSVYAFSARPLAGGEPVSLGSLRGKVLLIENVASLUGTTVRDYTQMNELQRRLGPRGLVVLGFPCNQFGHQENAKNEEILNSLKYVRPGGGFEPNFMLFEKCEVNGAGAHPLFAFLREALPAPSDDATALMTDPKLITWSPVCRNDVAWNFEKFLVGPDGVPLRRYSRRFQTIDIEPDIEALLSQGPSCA
Sequence of Phospholipid hydroperoxide glutathione peroxidase GPX4 (Homo sapiens) (P36969 whole entry, looked up): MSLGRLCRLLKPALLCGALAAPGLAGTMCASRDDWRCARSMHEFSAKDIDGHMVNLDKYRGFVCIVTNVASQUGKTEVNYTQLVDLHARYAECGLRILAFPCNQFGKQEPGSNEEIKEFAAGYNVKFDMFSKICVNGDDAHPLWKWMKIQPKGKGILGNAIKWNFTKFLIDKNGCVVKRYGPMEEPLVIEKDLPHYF
Sequence of Metallo-beta-lactamase type 2 (Klebsiella pneumoniae) (C7C422 whole entry, looked up): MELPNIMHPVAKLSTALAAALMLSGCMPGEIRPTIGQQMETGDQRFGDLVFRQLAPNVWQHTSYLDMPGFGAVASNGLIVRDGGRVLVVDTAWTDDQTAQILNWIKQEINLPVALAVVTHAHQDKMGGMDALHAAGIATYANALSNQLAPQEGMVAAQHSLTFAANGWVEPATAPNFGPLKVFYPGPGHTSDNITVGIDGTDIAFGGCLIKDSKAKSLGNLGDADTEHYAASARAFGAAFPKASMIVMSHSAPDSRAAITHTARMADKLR

CCCCCCCCCCCCCCCCCC(=O)OC(CC(=O)O)C[N+](C)(C)C (stereo not drawn)
inactive: all assays above

O=[N+]([O-])c1ccc(CSc2ncnc3c2ncn3[C@@H]2O[C@H](CO)[C@@H](O)[C@H]2O)cc1
inactive: all assays above

Oc1cc2c(cc1O)CN(C(=S)NCCc1ccc(Cl)cc1)CCC2
inactive: all assays above

CC[C@@H](C)[C@H]1O[C@]2(CC[C@H]1C)C[C@@H]1C[C@@H](CC=C(C)[C@@H](O[C@H]3C[C@H](OC)[C@@H](O[C@H]4C[C@H](OC)[C@@H](O)[C@H](C)O4)[C@H](C)O3)[C@@H](C)C=CC=C3CO[C@@H]4[C@H](O)C(C)=C[C@@H](C(=O)O1)[C@]34O)O2
inactive: all assays above

COc1ccc(Br)cc1S(=O)(=O)NC(=O)/C=C/c1ccccc1Cc1ccc2ccccc2c1
inactive: all assays above

COc1cc(SC)ccc1C(=O)N1CCC(Cc2ccccc2)CC1
inactive: all assays above

CCOC(=O)N1CCN(/[N+]([O-])=N/Oc2ccc([N+](=O)[O-])cc2[N+](=O)[O-])CC1
inactive: all assays above

Cc1cc2c(cc1Cl)N(C(=O)Nc1ccc(Oc3cccnc3C)nc1)CC2
inactive: all assays above

C#C[C@]1(O)CC[C@H]2[C@@H]3CCC4=Cc5oncc5CC4(C)[C@H]3CCC21C (stereo partly drawn)
inactive: all assays above

O=C(Nc1ccncc1)c1cc([N+](=O)[O-])ccc1Cl
inactive: all assays above

S=c1[nH]c(-c2ccccc2)cn1-c1ccccc1
inactive: all assays above

O=C(O)CNC(=O)C(CS)Cc1ccccc1 (stereo not drawn)
inactive: all assays above

CNc1ncnc2c1ncn2[C@@H]1O[C@H](CO)[C@@H](O)[C@H]1O
inactive: all assays above

CCC(CO)Nc1nc(NCc2ccccc2)c2ncn(C(C)C)c2n1 (stereo not drawn)
inactive: all assays above

CC1(C)CCC=[N+]1[O-]
inactive: all assays above

O=C(O)CC1CCCc2ccccc2C1O (stereo not drawn)
inactive: all assays above

Cn1c(=O)c2[nH]c(-c3ccccc3)nc2n(C)c1=O
inactive: all assays above

CC(=O)N[C@H](C(=O)O)C(C)(C)SN=O
inactive: all assays above

CC(C)Cc1ccc([C@H](C)C(=O)O)cc1
inactive: all assays above

NO
inactive: all assays above

S=C(S)OC1CC2CC1C1CCCC21 (stereo not drawn)
inactive: all assays above

CC[C@H]1OC(=O)[C@H](C)C(O[C@H]2C[C@@](C)(OC)[C@@H](O)[C@H](C)O2)[C@H](C)[C@@H](OC2O[C@H](C)C[C@H](N(C)C)[C@H]2O)[C@](C)(O)C[C@@H](C)CN(C)[C@H](C)[C@@H](O)[C@]1(C)O (stereo partly drawn)
inactive: all assays above

O=C(CCCCCN1CCN(c2ccccc2-c2ccccc2)CC1)NC1CCCc2ccccc21 (stereo not drawn)
inactive: all assays above

O=C(c1cc(O)c(O)c([N+](=O)[O-])c1)c1ccccc1F
inactive: all assays above

O=c1[nH]c2cc(C(F)(F)F)ccc2n1-c1cc(C(F)(F)F)ccc1O
inactive: all assays above

O=C1/C(=C/c2ccsc2)CC/C1=C\c1cccs1
inactive: all assays above
